Vif-APOBEC3F blk = inhibitors of Vif-A3F interaction | Potency, µM (titrated, usually from 46.1 µM), without a hit: top-dose activity, negative = active | HeLa A3F-eYFP + Vif (tagged APOBEC3F with the HIV-1 protein that degrades it), YFP fluorescence increase | 390,000 compounds, 0.2% hits; also: potency is read from the fitted curve at half-maximal effect; % of control where 0% means no effect; nearly all actives have a fitted effect of over 65% in size
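Fluorescence increase (Ex 488/Em 500-530) after overnight compound treatment at 37 deg C flags inhibition of Vif-driven A3F-eYFP loss in stable HeLa A3F-eYFP/Vif cells seeded overnight beforehand.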
Vif-A3G inh = blocks the Vif interaction with human APOBEC3G. Q9HC16. HeLa A3G-eYFP + Vif (tagged APOBEC3G with the HIV-1 protein that degrades it), YFP fluorescence, overnight. Potency, µM (doses to about 46.1 µM), inactives show at the highest dose activity, negative = active, actives largely listed as inhibitors. 410,000 compounds, 0.076% hits. AID 602310; also: potency is read from the fitted curve at half-maximal effect; % is scaled to controls: 0 for no effect and ±100 for the full control effect; nearly all actives have a fitted effect of over 60% in size
Target sequence (Q9HC16 whole entry, looked up): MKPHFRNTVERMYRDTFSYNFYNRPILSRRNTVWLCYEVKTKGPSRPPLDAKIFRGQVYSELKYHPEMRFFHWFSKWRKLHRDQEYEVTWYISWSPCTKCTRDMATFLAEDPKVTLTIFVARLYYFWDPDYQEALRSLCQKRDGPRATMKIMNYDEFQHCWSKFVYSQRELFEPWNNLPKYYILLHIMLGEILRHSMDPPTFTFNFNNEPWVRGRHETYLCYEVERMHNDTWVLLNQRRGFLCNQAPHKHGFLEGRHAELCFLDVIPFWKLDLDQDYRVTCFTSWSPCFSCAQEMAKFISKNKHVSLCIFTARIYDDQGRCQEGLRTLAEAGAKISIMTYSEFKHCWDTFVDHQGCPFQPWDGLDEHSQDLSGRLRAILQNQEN
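HeLa cells stably expressing Vif and C-terminally eYFP-tagged A3G, seeded overnight at 37 deg C, then exposed to compound by pintool overnight at 37 deg C. Rise in yellow fluorescence (Ex 488/Em 500-530, Acumen) marks blocked Vif-driven A3G degradation.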
PINK1 modulator = modulators of PINK1 expression; PINK1 immunofluorescence, high-content cytometry, 24 h; Potency, µM (top dose mostly 76.6 µM), for the others: at the highest dose activation (PINK1 increase), actives largely listed as activators; 410,000 compounds, 0.2% hits; AID 624263; active = well fitted activation curve with a large enough effect; inconclusive = small, poorly fitted or top-dose-only effect; cell line not stated here; also: potency is read from the fitted curve at half-maximal effect; % of control where 0% means no effect; nearly all actives have a fitted effect of over 65% in size
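Decision-based qHTS: stable cells, 24 h exposure to five compound concentrations, CCCP as control. Fixed cells stained for PINK1 plus nuclear, mitochondrial and cell markers, cytometer read.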
TRPML1 blocker = human mucolipin-1 channel inhibition; Q9GZU1; TRPML1-inducible cells, Ca2+ dye fluorescence, FDSS; active compounds read low; inhibition of EC80 agonist-evoked calcium signal; activity change, negative = inhibition, % (no concentration beside the values); 390,000 compounds, 0.02% hits; in the data active = activity change below about -50%; inconclusive = between about -30% and that limit;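 also: stimulus is agonist 54-4 at its EC80 concentration; % is scaled to controls: 0 for no effect and ±100 for the full control effect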
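Calcium fluorescence in TRPML1-DL cells induced overnight with Tet: a 110 s read after compound pin addition, then a 110 s antagonist read after challenge with 54-4 at 4 uM final (EC80).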
TRPML1 agonist = agonists of human TRPML1 channel; Q9GZU1; TRPML1-expressing cells, Ca2+ dye fluorescence, FDSS; 410,000 compounds, 0.12% hits; activation, % (concentration not given with the values); AID 624414; in the data active = activation above about 50%; inconclusive = mostly about 30% to 49%; also: 0% is about no effect
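TRPML1-DL cells, Tet-induced overnight (~16 h, 37 degrees C), loaded 45-90 min at room temperature with Ca8 no-wash calcium dye plus quencher. FDSS fluorescence: 10 s baseline, compound pin-transfer, 110 s agonist read, then EC80 54-4 (4uM final) and 110 s antagonist read.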
* hit, by the source's call; ? = inconclusive; nt = no result shown; ! = not active in a repeat. In the library only some 0.52% were active in any assay of this set; here they are far more common. Unless noted, calls follow the shape of the dose curve; as a rule, active = well fitted curve in the direction sought with a large enough effect; inconclusive = small, poorly fitted or top-dose-only effect, or another doubt; inactive = no such curve, though single readings can be large; an effect the other way counts as inactive or inconclusive.

SMILES	Vif-APOBEC3F blk	Vif-A3G inh	PINK1 modulator	TRPML1 blocker	TRPML1 agonist
CCN(CC)c1ccc2nc3ccccc3[n+](CC)c2c1	-19%	-3%	4%	24	-1
C=CCc1ccccc1OCc1nc2ccc(C)cc2[nH]1	nt	nt	40µM*	45	3
Cc1cccc(NC(=O)C(C)OC(=O)c2ccccc2NS(=O)(=O)c2cc(C)c(C)c([N+](=O)[O-])c2)c1 (centres undefined)	0%	-6%	20µM*	1	0
CCCn1c(C2CCCN2c2nc(-c3cccc(Br)c3)cs2)nc2ccccc21 (centres undefined)	10µM*	-3%	11%	9	0
Cc1ccc(C(C#N)c2ccc3c(C(F)(F)F)cc(C(F)(F)F)nc3n2)cc1 (centres undefined)	2%	-1%	8.9µM*	-7	0
COc1cc(OC)cc(C(=O)N/N=C(\C)CC(=O)Nc2ccccn2)c1	-3%	3.5µM*	5%	0	1
C=C(C)c1ccc(C(C)(C)NC(=O)N(Cc2ccccc2)Cc2ccco2)cc1	-2%	-4%	11µM*	41	5
CCC(=O)Nc1ccccc1-c1nc2ccccc2[nH]c1=O	-24%	-4%	1%	-11	-1
Cc1ccsc1C(=O)Nc1ccc(S(=O)(=O)N2CCOCC2)cc1	-1%	1%	0%	-7	0
Cc1ccc2oc(/N=C(\N)NC(=O)C(C)(C)C)nc2c1	22µM*	4%	4%	3	2
Cc1cc(C(=O)Nc2c(F)cc(F)cc2Br)cs1	1%	0%	0%	-19	0
O=C(C1CCN(S(=O)(=O)c2cccc3nsnc23)CC1)N1CCCCC1	-11%	1%	0%	3	-1
COc1ccc(NC(=O)CN(C)S(=O)(=O)c2ccc3c(c2)c(=O)n(C)c(=O)n3C)cc1	-7%	-7%	-1%	-87*!	0
Cn1c(N)c(C(=O)COC(=O)COc2ccc(Cl)cc2Cl)c(=O)n(C)c1=O	-2%	-4%	3%	11	-1
O=C(NC1CCCC1)c1cccc(NC(=O)c2ccco2)c1	-3%	0%	nt	-22	60*
Cc1ccc(NC(=O)Cn2c(O)c(N=NC(=O)c3ccncc3)c3ccccc32)cc1	4µM*	0%	7%	28	0
Cc1nn(-c2ccccc2)c(N2CCCC2)c1/C=N/NC(=O)c1cc2ccccc2cc1O	1%	3%	16µM*	33	1
COc1ccc(C(C(=O)NC(C)(C)C)N(C(=O)CCC(=O)Nc2cc(C)on2)c2c(C)cccc2C)cc1 (centres undefined)	13%	0%	4%	20	-1
CN(C)c1ccc(C2C=C(c3ccc(Cl)cc3OC(F)F)Nc3ncnn32)cc1 (centres undefined)	nt	8.9µM*	2%	4	21
O=C(NNC(=O)c1c(O)c2ccccc2[nH]c1=O)c1ccccc1	1%	3%	22%	6	1
CN(C)/C=C1\C=C2C(=O)c3ccccc3N2C1=O	3%	7%	?	?	57*
CCOc1ccc(Nc2c(S(=O)(=O)c3ccc(C)cc3)cnc3ccc(F)cc23)cc1	-2%	-1%	1%	-13	63*
Cc1cccc(NC(=O)c2sc3nc(-c4cc5ccc(O)cc5oc4=O)[nH]c(=O)c3c2C)c1	?	3%	6%	?	112*
O=S(=O)(Nc1cccc2cccnc12)c1ccccc1	-27%	-26%	6%	12	8
COc1ccc(OC)c(C(=O)N2CCc3c(cnc(C)c3CNS(=O)(=O)N(C)C)C2)c1	nt	nt	-1%	nt	nt
SMILES	Vif-APOBEC3F blk	Vif-A3G inh	PINK1 modulator	TRPML1 blocker	TRPML1 agonist
CC1Cc2ccccc2N1C(=O)CSC1=NCCS1 (centres undefined)	-13%	1%	11µM*	-15	1
Cc1cccc(C)c1N/C=C/c1onc(C)c1[N+](=O)[O-]	?	?	40µM*	-5	0
CCNc1nc(NCc2ccco2)c2ccccc2n1	nt	-7%	4%	nt	72*
C=C(C)c1ccc(C(C)(C)NC(=O)NCc2ccco2)cc1	7%	5%	-1%	38	1
O=C(Cn1nc(CNc2ccc(Br)cc2)[n+]2c1CCCCC2)c1ccc([N+](=O)[O-])cc1	-7%	3%	40µM*	-12	-1
CCN1/C(=C/C(=O)c2ccco2)Sc2ccccc21	-23%	?	-1%	0	-1
Cc1ccc(NC(=O)c2ncn(CCCNCC3CCCO3)n2)cc1C (centres undefined)	-3%	-1%	-1%	-5	0
COc1cc(C=C2C(=O)c3ccccc3C2=O)cc(OC)c1OC	25µM*	-10%	5%	4	0
CC1(C(=O)Nc2ccccc2F)CCN1C(=O)Cc1ccc(-c2ccccc2)cc1 (centres undefined)	nt	3%	1%	nt	0
O=C(Nc1nccs1)[C@@H]1CC=C[C@@H]2CCN(C3CCCCC3)C(=O)[C@@H]21	nt	1%	nt	nt	-1
CCOC(=O)C1CCCCN1Cc1nc(N2CCN(C(C)=O)CC2)c2ccccc2n1 (centres undefined)	nt	nt	1%	nt	nt
Cc1cccc(C(=O)NNC2=C(C(=O)C(F)(F)F)CCC2)c1O	nt	0%	16µM*	-4	0
Cc1cccc2c(N=O)c(O)[nH]c12	3%	0%	3%	nt	nt
COc1ccc(C(=O)NC2CCCc3ccccc32)cc1OC1CCN(C(C)=O)CC1 (centres undefined)	6%	3%	7%	-54*	0
CN1C(=O)C(N=Nc2ccc([N+](=O)[O-])cc2)SC1=S (centres undefined)	1%	-2%	45µM*	3	6
C=CCNC(=O)O/N=C/c1csc([N+](=O)[O-])c1	-10%	1%	-1%	15	0
C=CCSc1nc2sc3c(c2c(=O)n1CC)CCC3	22µM*	-4%	8%	-3	-1
CC1=CC2=NC(=O)C(c3ccccc3)C(=O)N2C=C1 (centres undefined)	-1%	0%	-1%	-11	0
Cc1ccc(O)c(NC(=O)c2cc(-c3ccccc3Cl)on2)c1	?	-5%	1%	0	1
Cc1nc2ccc(S(=O)(=O)N(C)CC(=O)Nc3ccc(Br)c(C)c3)cc2s1	nt	nt	2%	-4	3
CC1=C(C(=O)Nc2ccccc2)C(c2ccncc2)n2nc(SCc3ccccc3)nc2N1 (centres undefined)	0%	-2%	0%	-3	0

From PubChem BioAssay
